In all, about 1,100 compounds went through this assay and about 760 (69%) were called active. No rule for the calls is given here. So high a share suggests a set chosen from earlier hits. The list shows a part of the results.
Assay: M. tuberculosis growth inhibition, HTS (AID 1259417);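 also: bacteria grown with compound for 5 days at 37 °C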
Details: stronger effect = higher value, concentration not given here
[1] = M. tuberculosis DsRed fluorescence growth inhibition
[2] = M. tuberculosis growth inhibition

Compound	inhibition [1]	inhibition [2] [%]
O=C(CCN1C(=O)C2C3C=CC(C4CC34)C2C1=O)Oc1cccc2cccnc12 (stereo not given)	100% (active)	101
Cc1cccc(OCc2nnc(SCC(=O)NCCc3ccccc3)o2)c1	92.7% (active)	74.5
CC(=O)OCCNc1cc(SCc2ccco2)c2nonc2c1[N+](=O)[O-]	14.7% (inactive)	11.3
O=C(Nc1ccc(C(F)(F)F)cc1)Nc1cccc(Cl)c1	99.7% (active)	100
Cc1cc(Nc2cccc(Cl)c2)nc(NCc2ccccc2)n1	96.8% (active)	90.6
Cc1cc(=O)[nH]c(-n2nc(C)cc2C)n1	91.4% (active)	94.9
O=C(COc1cccc2ccccc12)c1ccc(Cl)cc1	17% (active)	36.9
COc1ccc(C(=O)Nc2cc(OC)c(NC(=O)c3ccco3)cc2OC)cc1	0.929% (inactive)	-7.24
Cc1ccc(CSc2nnc(CCCCCNC(=O)OC(C)(C)C)o2)cc1	30.6% (active)	36.2
CC(C)C(=O)N1CCN(c2ccc(NC(=O)c3ccc([N+](=O)[O-])o3)cc2)CC1	99.1% (active)	100
Cc1ccc(C(=O)Nc2ccc([N+](=O)[O-])cc2C)cc1I	97.4% (active)	83.2
CC1CCc2sc3ncnc(NCCc4ccccc4)c3c2C1 (stereo not given)	35.8% (active)	35.3
NC(=O)c1c(NC(=O)c2cc(Cl)ccc2Cl)sc2c1CCCCCC2	-5.89% (inactive)	-25.5
Cc1ccc(Cn2c(=N)n(CC(O)c3ccc(Cl)c(Cl)c3)c3ccccc32)cc1 (stereo not given)	99.8% (active)	98.9
CCOc1ccc(NC(=O)c2c(NC(=O)CNCCN3CCOCC3)sc3c2CCC3)cc1	100% (active)	101
O=C(Nc1nnc(-c2ccc(Cl)cc2)o1)C1CCCCC1	0.632% (inactive)	5.51
CC(C)(C)c1cc(Cl)ccc1OCCn1ccnc1	90.4% (active)	95
CCc1ccccc1-n1c(=O)oc2ccc(Cl)cc2c1=O	101% (active)	100
O=C(NCc1ccc2c(c1)OCO2)c1cnn2c1NC(c1cccs1)CC2C(F)(F)F (stereo not given)	100% (active)	94.1
COC(=O)COc1ccc(NC(=O)c2ccccc2F)cc1	77.8% (active)	78.9
Cc1ccc(-c2nnc(SCC(=O)Nc3cc(C)on3)o2)cc1	2.19% (active)	50.5
CCc1cc(I)ccc1NC(=O)c1ccc([N+](=O)[O-])o1	98% (active)	98.3

Compound	inhibition [1]	inhibition [2] [%]
Cc1cc(C)c2c(c1)c(-c1ccccc1)c(-c1ccccc1)n2CC(O)CN1CCN(CCO)CC1 (stereo not given)	48.4% (active)	39.3
O=C(CC12CC3CC(CC(C3)C1)C2)Nc1cccc(C(F)(F)F)c1	97.7% (active)	85.6
CCCOc1ccccc1NC(=O)Nc1ccc(Cl)c(Cl)c1	0.884% (inactive)	-14.7
CCOC(=O)c1c(NC(=O)c2c(F)c(F)c(F)c(F)c2F)sc2c1CCCCC2	97.9% (active)	96.2
CCCCC(=O)Nc1nnc(-c2ccc(Br)cc2)o1	5.72% (inactive)	15.5
Cc1ccc(C(=O)Nc2sc3c(c2C(N)=O)CCC(C(C)(C)C)C3)c(C)c1 (stereo not given)	-2.03% (inactive)	-11.7
O=C(NCCc1c[nH]c2ccccc12)c1cc2ccccc2oc1=O	99.2% (active)	96
O=C(c1ccc(NC(=O)C2(c3ccccc3)CCCC2)cc1)N1CCCCC1	99.8% (active)	99.3
Cc1ccc(-c2nnc(NC(=O)c3ccc([N+](=O)[O-])s3)o2)c(C)c1	41.9% (active)	72.9
O=C(Oc1c(Cl)cc(Cl)c2cccnc12)c1cc(S(=O)(=O)N2CCCCC2)ccc1Cl	98.6% (active)	99.4
CCOC(=O)c1c(NC(=O)c2cc(-n3cnnc3)ccc2Cl)sc2c1CCCC2	37.7% (active)	36.2
CCN(CC)c1ccc(/C=C(/C#N)c2nc3ccccc3[nH]2)c(OC(C)C)c1	22.6% (active)	47
CCc1nc2ccccc2n1CCCOc1ccccc1	100% (active)	101
CCOC(=O)Cc1c(C)nc2c(-c3cccc(Br)c3)c[nH]n2c1=O	98.3% (active)	97.9
CCCCNC(=O)c1cc2n(n1)C(C(F)(F)F)CC(c1ccccc1)N2 (stereo not given)	95.4% (active)	91.8
COc1cc(NC(=O)c2ccc3c(c2)OCCO3)ccc1NC(=O)c1ccccc1Cl	2.06% (inactive)	9.67
O=C(NCC1COc2ccccc2O1)c1ccc(NC(=O)C2COc3ccccc3O2)cc1 (stereo not given)	0.302% (inactive)	-8.66
NNC(=O)c1ccc(-c2ccccc2Cl)o1	-6.57% (inactive)	6.08
CCC(OC(C)=O)c1ccc(OC(C)=O)c(OC)c1 (stereo not given)	99.1% (active)	90.6
O=C(CCN1C(=O)c2ccccc2C1=O)Oc1cccc2cccnc12	99.5% (active)	100
CC1CCC(C(C)C)C(OC(=O)Cn2c(-c3ccc(F)cc3)[n+](C)c3ccccc32)C1 (stereo not given)	94.3% (active)	97.5
COCCCNC(=O)c1c(NC(=O)c2ccc(C(C)(C)C)cc2)sc2c1CCCC2	15.2% (inactive)	-1.37

Compound	inhibition [1]	inhibition [2] [%]
CCOC(=O)COc1cc2oc(=O)cc(CC)c2cc1Cl	6.17% (inactive)	26.9
CC(C)(C)C(=O)Nc1nnc(-c2ccc(Br)cc2)o1	90.8% (active)	84.1
COc1cccc(OCC(=O)c2ccc(Br)cc2)c1	-3.18% (inactive)	-10.7
CCc1cccc2c(C(=O)COC(=O)c3ccc([N+](=O)[O-])s3)c[nH]c12	91.9% (active)	95.3
O=C(CCSc1ccccc1)Nc1nnc(-c2ccc3c(c2)CCCC3)o1	20.9% (inactive)	26.4
O=S1(=O)C=C(Sc2nc3ccccc3s2)c2ccccc21	100% (active)	99.8
CN1CCC(O)(c2cccs2)C(C(=O)c2cccs2)C1 (stereo not given)	100% (active)	98.7
CC(C)OC(=O)CSc1nnc(-c2ccc(N(C)C)cc2)o1	81.3% (active)	91.9
Cc1ccc(-c2csc(Nc3ccc(C(=O)O)c(O)c3)n2)cc1	94.8% (active)	94.9
Oc1ccccc1-c1n[nH]c(/C=C/c2ccc(Cl)cc2)n1	2.06% (inactive)	-29.9
CC(C)(C)c1ccc(C(=O)Nc2nnc(-c3cccnc3)o2)cc1	83.8% (active)	89.3
COC(=O)COc1ccc(NC(=O)c2ccc(-c3ccccc3)cc2)cc1	99.4% (active)	100
COCCCNC(=O)c1c(NC(=O)c2ccccc2OC)sc2c1CCCC2	2.12% (inactive)	-22.4
O=C(Oc1ccc(Cl)cc1)c1ccc(N2CCOCC2)c([N+](=O)[O-])c1	4.2% (inactive)	24.6
CCOC(=O)c1c(NC(=O)c2cccc(OC)c2)sc(C)c1-c1ccccc1	0.932% (inactive)	-15.9
CCc1ccc(OCC(=O)NNC(=O)c2cnccn2)c(Br)c1	93.6% (active)	95.4
C=CCOC(=O)COc1ccc2cc(-c3ccc(Cl)cc3)c(=O)oc2c1	98.9% (active)	99.5
Cc1cc(C)cc(NC(=O)COc2cccc(C=O)c2)c1	4.11% (inactive)	13.2
N#Cc1ccccc1NC(=O)CSc1nc2cc3ccccc3cc2[nH]1	2.65% (inactive)	10.4
Cc1ccc(-c2csc(-c3ccc(O)cc3)n2)cc1	3.54% (inactive)	28.7
O=[N+]([O-])c1ccc(NCCNc2nc3ccccc3nc2N2CCOCC2)cc1	8.52% (inactive)	-3.69
Clc1ccc(OCCCCn2ccnc2)cc1Cl	100% (active)	99.3

Compound	inhibition [1]	inhibition [2] [%]
CCOC(=O)c1cnc2ccc(OC)cc2c1Nc1ccc2c(c1)OCCO2	36.6% (active)	24
CCOC(=O)C1=C(C)N(c2ccc(Br)cc2)C(=O)C1	6.73% (inactive)	8.65
CC(Nc1nc(N2CCCCC2)nc2ccccc12)c1ccccc1 (stereo not given)	98.6% (active)	98.9
Cc1cc(O)ccc1Nc1nc(-c2ccccn2)cs1	71.9% (active)	77.7
O=C(CCc1ccccc1)NC(=S)Nc1ccc(N2CCCCC2)cc1	82.8% (active)	59.4
COc1c(N2C[C@@H]3CCCN[C@@H]3C2)c(F)cc2c(=O)c(C(=O)O)cn(C3CC3)c12	101% (active)	100
CC(C)(C)c1ccc(-n2c(=O)[nH]c3c(C(N)=O)nc(CCc4ccccc4)nc32)cc1	2.16% (inactive)	-28.9
c1ccc(-c2nc(NCCCn3ccnc3)c3oc4ccccc4c3n2)cc1	98.9% (active)	99.5
O=C(CCNc1ccc(-c2ccccc2)cc1)c1ccco1	34.2% (active)	84.3
O=C(Nc1nnc(-c2ccc3c(c2)CCCC3)o1)c1ccccc1F	49% (active)	79.6
O=C(Nc1nnc(C2=COCCO2)o1)c1ccc(F)cc1	17.6% (inactive)	29.2
Cc1cccc2sc(NNC(=O)c3cc4ccccc4oc3=O)nc12	47.1% (active)	89
Cc1ccc2nsnc2c1S(=O)(=O)Nc1cccc2cccnc12	100% (active)	99.4
CCOc1cc(CNCc2ccccc2OCc2ccccc2)cc(Cl)c1OCC	9.66% (inactive)	-13.6
CCC(C)c1ccc(O)c(NC(=S)NC(=O)c2ccc(-c3ccc(Cl)cc3)o2)c1 (stereo not given)	74.3% (active)	78.2
CCOC(=O)c1sc(NC(=O)CCSc2ccccc2)cc1C	96.9% (active)	84.1
O=C(CSc1ccc(Br)cc1)Nc1cccc(Cl)c1	7.93% (inactive)	16.8
O=C(Nc1ccc(N2CCN(Cc3ccccc3F)CC2)cc1)c1ccc([N+](=O)[O-])o1	100% (active)	99.7
CCOC(=O)C(C)Sc1ncc(-c2ccc(Cl)cc2)cn1 (stereo not given)	4.78% (active)	45.6
